Bioassay records (PubChem)
Most compounds without a hit are left out; they make up all but 27% or so of the library.
CYP2C9 inh = inhibitors of human CYP2C9; P11712; CYP2C9 Supersomes, luciferin-H conversion, luminescence; 96,000 tested, 20% active; AID 777; inhibition, % at 5 µM;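 active = blocking of liver enzyme CYP2C9 beyond about 50% at 5 µM, limit read from the data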
Target sequence (P11712 whole entry, looked up): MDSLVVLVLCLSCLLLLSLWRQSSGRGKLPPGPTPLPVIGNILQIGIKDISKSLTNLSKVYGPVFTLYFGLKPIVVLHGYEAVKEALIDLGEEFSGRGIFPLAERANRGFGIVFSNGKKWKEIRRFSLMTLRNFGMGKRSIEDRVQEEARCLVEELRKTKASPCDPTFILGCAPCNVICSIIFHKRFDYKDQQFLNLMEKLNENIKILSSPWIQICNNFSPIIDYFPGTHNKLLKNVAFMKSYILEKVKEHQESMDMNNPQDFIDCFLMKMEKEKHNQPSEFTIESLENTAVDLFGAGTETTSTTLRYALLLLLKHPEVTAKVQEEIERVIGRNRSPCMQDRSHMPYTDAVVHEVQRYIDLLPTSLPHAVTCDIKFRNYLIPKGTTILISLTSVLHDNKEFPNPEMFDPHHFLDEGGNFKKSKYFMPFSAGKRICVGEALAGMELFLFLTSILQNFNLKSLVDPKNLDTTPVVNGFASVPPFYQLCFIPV
Cav32 inh = human Cav3.2 channel inhibition, primary screen; O95180; Cav3.2-expressing cells, Fluo-4 calcium fluorescence FDSS; active compounds read low; B-score at 10 µM; 100,000 tested, 4% active; AID 449739;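 active = single-dose well whose peak fluorescence ratio is a statistical outlier from its plate by either plate-standardised score or position-corrected B-score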
CYP2C9 act = increases human cytochrome P450 2C9 activity. recombinant CYP2C9, luciferin-H conversion, luminescence; active compounds read high; factor 1 = untreated enzyme, 0 = blocked. activation factor at 5 µM. 96,000 tested, 1.4% active. P11712;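 active = activation factor of 2 or more for CYP2C9 at a 5 µM dose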
CYP2C19 inhib = blocks human cytochrome P450 2C19 | CYP2C19 Supersomes, luciferin-H EGE luminescence, 30 min | inhibition, % at 5 µM | 96,000 tested, 21% active;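 active = CYP2C19 inhibition above a set limit at 5 µM in the primary screen, cut at about 50% in these data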
CYP2C19 activ = increases human CYP2C19 enzyme activity; recombinant CYP2C19, luciferin-H EGE luminescence; active compounds read high; 0 = fully inhibited enzyme, 1 = untreated enzyme; activation factor at 5 µM; 96,000 tested, under 10 active; P33261;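 active = activation factor of at least 2 at 5 µM in the primary screen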
Hits are given with their value; - = inactive; . = no result shown.

SMILES	CYP2C9 inh	Cav32 inh	CYP2C9 act	CYP2C19 inhib	CYP2C19 activ
Clc1ccc(Cl)c(-c2ccc(/C=N/c3ncn[nH]3)o2)c1	-	-	2.9	-	-
Cc1cc(NC(=O)c2ccccc2Cl)no1	-	-	-	-	-
CN(c1ccc(C(=O)NCc2cccnc2)cc1)S(C)(=O)=O	.	-	.	.	.
O=C(O)C1CCN(C(=O)c2ccc(Cl)cc2)CC1	-	-	-	-	-
Cc1[nH]nc2c1C1(CCN(C(=O)c3ccccc3)CC1)C(C#N)=C(N)O2	-	-	-	-	-
CCOC(=O)c1c(NC(=O)c2ccc(Cl)s2)sc(C)c1C	-	-	-	-	-
N#C/C(=C(/O)CSc1nnc(Cc2cccs2)n1C1CCCCC1)c1nc2ccccc2[nH]1	-	-	-	61	-
Cc1nn(Cc2ccccc2)c(C)c1NC(=O)c1cc2nc(-c3ccco3)cc(C(F)(F)F)n2n1	-	-	-	-	-
Cc1ccc(NC(=O)COc2ccc3oc4c(c3c2)CCCC4)nc1	55	-	-	-	-
CCOc1ccc(N2C(=O)CC(N3CCN(c4ccc(C(=O)c5ccncc5)cc4)CC3)C2=O)cc1 (stereo unspecified)	.	-	.	.	.
Cc1cc(C)c2c(N)c(-c3nc4ccccc4[nH]3)sc2n1	57	-	-	52	-
CSC1=NC(NCCCO)c2c(sc3c2CC(C)(C)OC3)N1 (stereo unspecified)	-	-	-	-	-
CCCn1c(SCC(=O)N2CCCc3ccccc32)nc2c1c(=O)n(C)c(=O)n2C	79.4	.	-	-	-
Cc1cccnc1NC(=O)C1CCN(S(=O)(=O)c2cccs2)CC1	-	-	-	-	-
CCOC(=O)N1CCN(C(=O)c2ccc(N(Cc3ccc(C)cc3)S(C)(=O)=O)cc2)CC1	86	-	-	65	-
COC(C/C=C\[C@H](O)COCc1ccccc1)OC	.	-	.	.	.
O=C(c1cc2c(s1)CCCC2)N1CCN(Cc2ccc3c(c2)OCO3)CC1	-	-3.92	-	-	-
COc1ccccc1-c1nnc(SCC(=O)Nc2nc(-c3ccccc3)cs2)n1C	98.5	-6.61	-	91.4	-
Cc1ccc(-c2csc(N(CCc3ccccc3)C(=O)COc3ccccc3)n2)cc1	98.5	-	-	61.5	-
COc1ccc(NC(=O)CN(c2cc(C)cc(C)c2)S(=O)(=O)c2c(C)noc2C)cc1OC	50	-	-	-	-
CCOC(=O)Cn1c(=O)c2c(nc3n2CCN3Cc2ccccc2)n(C)c1=O	-	-	-	-	-
O=c1nc2ccccc2c(NS(=O)(=O)c2ccc(Cl)cc2)n1-c1ccccc1	-	-	-	-	-
O=C(O)c1cccc(NC(=O)c2ccc3c(c2)C(=O)N(CC2CCCO2)C3=O)c1 (stereo unspecified)	73.4	-	-	77.4	-
COC(=O)c1cc(=O)n(Cc2ccco2)c(=Nc2ccc(F)c(Cl)c2)s1	69	-	-	64	-
Cc1c(Cl)cccc1N(CC(=O)N1CCCCCC1)S(C)(=O)=O	-	-	-	-	-
SMILES	CYP2C9 inh	Cav32 inh	CYP2C9 act	CYP2C19 inhib	CYP2C19 activ
S=C(NC1CCCCC1)N(CCc1nc2ccccc2[nH]1)C1CCCC1	.	-8.3	.	.	.
COc1ccccc1OCc1nnc(SCC(=O)Nc2ccc(C)cc2)n1C	-	-	2	-	-
CCOC(=O)Cn1c(=O)oc2cc(S(=O)(=O)Nc3cc(Cl)ccc3OC)ccc21	61	-	-	-	-
O=C1CCCc2nn(-c3ccccc3)c(-c3ccncc3)c21	-	-	-	-	-
O=S(=O)(N1CCOCC1)n1cnc2ccccc21	-	-	-	-	-
O=Cc1cccn1Cc1ccc(Cl)cc1Cl	-	-	-	-	-
Cc1ccc(C)c(C(=O)CN2C(=O)CCC2=O)c1	-	-	-	-	-
CCOc1cc(C(=O)N(C)c2ccccc2)cc(OCC)c1OCC	-	-	-	57.2	-
Nc1nc(SCC(=O)NC2CCCCC2)[nH]c(=O)c1-c1ccccc1	-	-	-	-	-
Cn1c2ccccc2c2ncn(CCC3=CCCCC3)c(=O)c21	83.8	-	-	71.0	-
NCCc1nnc(SCc2c(F)cccc2Cl)o1	53	-	-	62	-
Cc1nn(-c2cccc(C(F)(F)F)c2)c(Cl)c1/C=N/n1cnnc1	95.3	-	-	89.5	-
O=C(Nc1ncc2c(n1)-c1ccccc1OC2)c1ccccc1Cl	-	-	-	-	-
OC(COc1ccccc1)CN1CCN(c2ncccn2)CC1 (stereo unspecified)	-	-	-	-	-
Cc1noc(C)c1C(=O)OCC(=O)NCCC1=CCCCC1	-	-	-	70	-
Cc1ccc(-n2c(=O)c3c4c(sc3n3c(C)nnc23)COC(C(C)C)C4)cc1 (stereo unspecified)	.	-	.	.	.
Cc1ccc(C)c(OCCCCCn2ccnc2)c1	100	-	-	100	-
COc1cc2c(cc1OC)C(=O)CC(C)S2 (stereo unspecified)	-	-	-	-	-
Cc1cc(C(=O)N/N=C/c2cc(Br)ccc2OC(=O)c2ccccc2)n[nH]1	61	.	-	-	-
CC(C)(C)[C@H]1C=C(C(N)=O)O[C@@H](OCc2ccc(CO)cc2)C1	.	-	.	.	.
Cc1ccccc1C(=O)N1CCC(C(=O)Nc2ccc3c(c2)OCCO3)CC1	-	-	-	-	-
CCCn1nc(-c2nnc(-c3ccc(C)c(C)c3)o2)c2ccccc2c1=O	-	-	-	-	-
Cc1ccc(N=C/C(C(=O)C(F)(F)F)=C(\O)c2cccs2)cc1	-	-	-	-	-
O=C(CCSc1nc(-c2ccco2)cc(C(F)(F)F)n1)NCc1cccs1	.	-	.	.	.
CCOc1ccc(-n2c(N)c(C(=O)NCc3ccco3)sc2=S)cc1	57	-	-	-	-
SMILES	CYP2C9 inh	Cav32 inh	CYP2C9 act	CYP2C19 inhib	CYP2C19 activ
COCCn1c(C)cc(C(=O)CN2C(=O)NC3(CCCCCCC3)C2=O)c1C	-	-	3.9	-	-
COc1ccc(CNC(=S)Nc2cc(C)cc(C)c2)cc1	-	-	2	-	-
COc1cc(F)c(C(=O)NC(C)(C)CO)cc1OC	.	-	.	.	.
COc1c(S(=O)(=O)N2CCN(c3ccc(F)cc3)CC2)ccc(Cl)c1Cl	-	-	-	61	-
CSc1cccc(NC(=O)C(C)Sc2ccc(C)cc2)c1 (stereo unspecified)	67.2	.	-	70.3	-
Cc1cccc(NC(=O)c2ccccc2Br)n1	-	-	-	-	-
CC(C)CCN(C)C1CCN(S(=O)(=O)c2cccc(C(F)(F)F)c2)CC1	-	.	-	52	-
O=C(c1cccn2c(=O)c3cc(Cl)ccc3nc12)N1CCN(Cc2ccc3c(c2)OCO3)CC1	97.1	.	-	87.6	-
CSC1=NCCN1C(=O)c1ccc(S(=O)(=O)N(C)C)cc1	-	-	-	-	-
CCC(C)(C)n1nnnc1C(C(C)C)N(Cc1ccco1)Cc1cc2cc3c(cc2[nH]c1=O)OCO3 (stereo unspecified)	-	-	-	-	-
CCOc1ccc(S(=O)(=O)NCCC(=O)OCN2C(=O)c3ccccc3C2=O)cc1	-	-	-	70.5	-
